TbREL1 primary: TbREL1 inhibition, primary screen | 89,000 tested, 0.49% active | TbREL1 RNA ligation, FRET fluorescence | inhibition, % at 9.66 µM | AID 1117264 | P86926;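 active means inhibition above the mean inhibition across all screened compounds plus 3 SD, cut at about 11% in these data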;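 further: 0% = plate median of test wells and 100% = NSC42067 control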
Target sequence (P86926 whole entry, looked up): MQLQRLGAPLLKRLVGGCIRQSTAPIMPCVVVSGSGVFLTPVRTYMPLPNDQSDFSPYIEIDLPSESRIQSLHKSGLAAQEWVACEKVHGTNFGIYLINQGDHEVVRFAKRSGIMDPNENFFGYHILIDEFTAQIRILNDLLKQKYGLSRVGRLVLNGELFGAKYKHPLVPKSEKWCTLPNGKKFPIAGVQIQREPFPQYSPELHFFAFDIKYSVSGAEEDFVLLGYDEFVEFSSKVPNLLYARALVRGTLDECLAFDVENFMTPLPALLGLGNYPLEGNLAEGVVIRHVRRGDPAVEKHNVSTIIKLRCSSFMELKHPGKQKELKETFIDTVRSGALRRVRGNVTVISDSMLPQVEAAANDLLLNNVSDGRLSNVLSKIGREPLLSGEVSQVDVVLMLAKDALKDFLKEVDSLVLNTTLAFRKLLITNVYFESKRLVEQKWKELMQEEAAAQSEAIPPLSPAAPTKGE
TbREL1 conf: TbREL1 inhibition, confirmation; inhibition, % at 9.66 µM; shares compounds with TbREL1 primary; TbREL1 RNA ligation, FRET fluorescence; 390 tested, 37% active; AID 1117282;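 active means mean inhibition across replicates above a set limit taken from the earlier primary screen, cut at about 11% in these data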;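 further: 0% = REL1 with substrate and DMSO and 100% = REL1 plus control inhibitor NSC42067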
The depositor's hits bear a star. Many of the other results were omitted from the sample, so hits are more common in it than they were.

SMILES	TbREL1 primary	others
c1ccc(C[C@H]2CNCCN2CCCCC2CCCCC2)cc1	6.0
Clc1ccc(-n2c(SCc3cccc4ccccc34)nnc2-c2ccco2)cc1	-0.5
COC(=O)[C@]12C[C@H](CC(=O)NCc3ccc(OC)c(OC)c3)C(=O)N(Cc3ccc(Cl)cc3Cl)C1=C[C@H](C1CCCC1)O[C@@H]2C	-0.7
Clc1ccc(-n2c(SCc3cccc4ccccc34)nnc2-c2ccccn2)cc1	2.5
COC(=O)CSc1nnc(-c2ccc(NS(=O)(=O)c3ccc(C(C)(C)C)cc3)cc2)o1	5.5
CC1(C)Cc2c(c(-c3ccccc3)[nH]c(=O)c2C#N)CS1	-0.2
CSc1ccccc1NC(=O)CN(C)CC(=O)Nc1ccccc1F	11.5*	TbREL1 conf=3.4
O=C(C1CCN(CCCc2ccccc2)CC1)N1CCCCC1	11.7*	TbREL1 conf=1.7
Cc1ccccc1N1CCN(S(=O)(=O)c2ccc3c(c2)n(C)c(=O)c(=O)n3C)CC1	-2.5
COc1ccccc1C=C1SC(=S)NC1=O	3.0
O=C(C1CCCN(S(=O)(=O)c2ccccc2F)C1)N1CCN(Cc2ccccc2)CC1 (stereo not drawn)	-1.2
CC1(Cc2ccccc2OC(F)(F)F)C(=O)Nc2ccc(-c3ccsc3)cc21 (stereo not drawn)	4.3
CC1(C(=O)NS(=O)(=O)c2ccc3c(c2)CCO3)CCN1C(=O)C1(c2ccc(Cl)cc2)CCC1 (stereo not drawn)	0.3
CCNC(=O)C1(C)CCCN(Cc2cc3ccccc3o2)C1 (stereo not drawn)	-1.6
CSc1ccccc1NC(=O)CN(C)CC(=O)Nc1c(F)cccc1F	16.1*	TbREL1 conf=9.1
COC(=O)C1=C(C)N(Cc2cccc(C(F)(F)F)c2)C(=NCc2ccc3c(c2)OCO3)NC1c1ccccc1C(F)(F)F (stereo not drawn)	12.8*	TbREL1 conf=20.2*
O=C(CN1C(=O)C2(OCCCO2)c2ccccc21)NCc1ccc(F)cc1	3.8
CCCC1CCC2(CC1)CCC2OC(=S)NCc1cccc(F)c1 (stereo not drawn)	-5.0
Cc1cccc(C)c1N1C(=O)CC(N2CCN(S(=O)(=O)c3ccccc3F)CC2)C1=O (stereo not drawn)	2.5
COC(CNC(=O)[C@H](Cc1ccccc1)NC1(C(=O)NC2CCCCC2)CCC1)OC	-3.2
COC(=O)C1=C(C)N(Cc2ccccc2C(F)(F)F)C(=NCc2ccc(C(F)(F)F)cc2)NC1c1ccccc1 (stereo not drawn)	15.9*	TbREL1 conf=18.3*
CCOc1ccc(-n2c(SCC(=O)Nc3cc4oc5ccccc5c4cc3OC)nnc2-c2cccc(Cl)c2)cc1	1.3
Fc1ccccc1OCCCN1CCOCC1	10.6
O=C(NCCc1c[nH]c2ccccc12)OCc1cn(-c2cccc(Cl)c2)nn1	-5.3
COc1ccc(CC(N)c2csc(Nc3ccc(C(C)=O)cc3)n2)cc1 (stereo not drawn)	3.0
SMILES	TbREL1 primary	others
COc1ccc(/C=C/C(=O)OCC(=O)c2ccc3c(c2)NC(=O)CO3)c(OC)c1	1.0
CN(CC(=O)Nc1cccc(F)c1)CC(=O)Nc1cccc2ccccc12	-0.6
O=C1NC(=NCc2ccccc2)S/C1=C\c1ccccc1	-0.3
COc1ccc2cc3cc(C(=O)Nc4ccc(F)cc4)sc3nc2c1	8.6
Nc1nc2ncccc2cc1C(=O)NC1CC1	-0.4
O=C(NN=Cc1ccco1)c1cccnc1	9.4
O=C(CCNC(=O)c1ccc(Cl)cc1)Nc1ncccc1O	19.3*	TbREL1 conf=1.5
Nc1ccc2nc(-c3ccccn3)[nH]c2c1	0.2
CCN1C(=NCCOC)N[C@@H](c2cccc(C(F)(F)F)c2)C(C(=O)OC)=C1C	6.0
Cc1ccc(S(=O)(=O)N2CC[C@@]3(Cc4ccccc4)Cc4ccccc4C[C@@H]23)cc1	3.7
COc1ccc2c3c([nH]c2c1)[C@]1(CCNC=O)Nc2ccccc2C1=NCC3	11.5*	TbREL1 conf=-0.3
O=C1/C(=C\c2ccco2)SC(=S)N1c1ccccc1	9.4
O=C(Nc1ccccc1)N1CCN(CCc2ccccc2)CC1	-3.3
C[C@@H]1[C@@H](c2ccccc2)OC(O)([C@H](Cc2ccccc2)NC(=O)OC(C)(C)C)CN1C (stereo partly drawn)	-3.2

Source: PubChem (The Scripps Research Institute Molecular Screening Center)
